Our source for the composite z-score and z-score values is PubChem BioAssay.

The source made the active and inactive calls.

Assay [1] has as its system PRMT1 (protein arginine N-methyltransferase 1). Briefly: small molecules binding arginine methyltransferase PRMT1 – biochemical, small-molecule microarray, 635 nm fluorescence, primary screen (AID 1088).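 Further: binding of Prmt1 protein to compounds spotted on small-molecule microarray slides.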 Conditions: higher = more signal.
Assay [2] in a line: growth effects on S. cerevisiae YJM789 – YJM789 clinical isolate, OD600, 24 h, basal, primary screen (AID 1089).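 Further: growth of clinical yeast isolate S. cerevisiae YJM 789 seeded 1000 cells per well; test concentration not given here.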 Conditions: higher = more signal, called active from +8 up or from −8 down.
Assay [3] is described as follows: S. pombe growth modifiers, basal conditions – strain 972, OD600, 24 h, no modulator, primary screen (AID 1090).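 Further: basal condition with compound alone and no growth modifier present; test concentration not given here.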 Particulars: S. pombe 972 growth, higher = more signal, called active from +8 up or from −8 down.
A short description of assay [4]: budding yeast growth modifiers under rapamycin – strain BY4716, OD600, 96 h, primary screen (AID 1091). Further: test concentration not given here. Particulars: S. cerevisiae BY4716 + rapamycin, higher = more signal, called active from +8 up or from −8 down.
In assay [5] the target is Torsin-1A-interacting protein 2 (Homo sapiens) (UniProt Q8NFQ8). In words: small molecules binding lysate-expressed LULL1 – cell lysate, human LULL1 lysate, 635/667 nm fluorescence, primary screen (AID 1092).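 Further: probe is lysate of COS7 cells overexpressing human LULL1; score merges per-feature 667 nm fluorescence with signal-to-noise.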 Conditions: small-molecule microarray, hLULL1 lysate binding, 635 nm fluorescence; higher = more signal.
A short description of assay [6]: optical density change of DRC41 E. coli – strain DRC41, OD650, 24 h, E. coli filamentation project, primary screen (AID 1093).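 Further: MC1000 strain lacking acrAB efflux and sulA so SOS filamentation is blocked; test concentration not given here.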 Particulars: E. coli DRC41 growth, higher = more signal, called active from +8 up or from −8 down.
Assay [7] can be described thus: probe aLefty2 binding to arrayed compounds – biochemical, biotinylated probe, 635/667 nm fluorescence, primary screen (AID 1094).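 Further: score merges spot fluorescence near 667 nm with spot signal-to-noise ratio.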 Particulars: small-molecule microarray, higher = more signal.
Assay [8] deals with Noggin (protein binding on small-molecule microarray). In words: small molecules binding Noggin protein – biochemical, 635/667 nm fluorescence, primary screen (AID 1095).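 Further: score merges 667 nm feature fluorescence with signal to noise over triplicate slides.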 Conditions: 635 nm fluorescence, higher = more signal.
The target of assay [9] is Neurogenic locus notch homolog protein 3 (Homo sapiens) (UniProt Q9UM47). In words: small molecules binding NOTCH3 protein – biochemical, 635/667 nm fluorescence, primary screen (AID 1096). Particulars: small-molecule microarray, 635 nm fluorescence, higher = more signal.
Assay [10] is described as follows: probe aEGFR binding to arrayed compounds – biochemical, biotinylated probe, 635/667 nm fluorescence, primary screen (AID 1097).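 Further: probe is a biotinylated anti-EGFR antibody binding compounds printed on slides; score combines fluorescence near 667 nm and signal to noise of each spot.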 Conditions: small-molecule microarray, higher = more signal.
Assay [11] deals with Plasmodium falciparum Sir2 (PF13_0152, Sir2A). In words: Plasmodium falciparum Sir2A binding compounds – biochemical, small-molecule microarray, 635 nm fluorescence, primary screen (AID 1098).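 Further: score merges spot fluorescence intensity with its signal-to-noise ratio.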 Conditions: fluorescence 635 nm, higher = more signal.
Assay [12] can be described thus: probe aDKK1 binding to arrayed compounds – biochemical, biotinylated probe, 635/667 nm fluorescence, primary screen (AID 1099).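 Further: score merges 667nm spot fluorescence with signal to noise across triplicate slides; reference of the scale not given here.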 Conditions: small-molecule microarray, higher = more signal.
The nature of assay [13]: probe aCHRDL2 binding to arrayed compounds – biochemical, biotinylated probe, 635/667 nm fluorescence, primary screen (AID 1100). Particulars: small-molecule microarray, higher = more signal.
Assay [14] is described as follows: change in splice reporter luminescence, either direction, cell-based, HEK293, spliceosome inhibition project, primary screen (AID 1101).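 Further: HEK293 cells carrying a splicing-competent luciferase reporter gene; test concentration not given here.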 Particulars: HEK293 splicing luciferase reporter, 24 h, higher = more signal, called active from +8 up or from −8 down.
In assay [15] the target is Fibroblast growth factor 10 (Homo sapiens) (UniProt O15520). Briefly: compounds binding fibroblast growth factor 10 – biochemical, small-molecule microarray, 635 nm fluorescence, primary screen (AID 1102). Particulars: FGF10 binding, fluorescence 635 nm, higher = more signal.
The subject of assay [16] is glycogen synthase kinase-3 (GSK3A per assay name; protocol says GSK3B). Briefly: compounds binding glycogen synthase kinase-3 – biochemical, small-molecule microarray, 635 nm fluorescence, GSK3A, primary screen (AID 1103). Further: the record names both GSK3A and GSK3B. Conditions: fluorescence 635 nm, higher = more signal.
The target of assay [17] is Epidermal growth factor receptor (Homo sapiens) (UniProt P00533). In words: compounds binding epidermal growth factor receptor – biochemical, small-molecule microarray, 635 nm fluorescence, primary screen (AID 1104).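 Further: score merges 667 nm emission intensity with spot signal to noise over triplicate slides.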 Conditions: EGFR binding, higher = more signal.
The target in assay [18] is Follistatin-related protein 3 (Homo sapiens) (UniProt O95633). Briefly: compounds binding follistatin-related protein 3 – biochemical, small-molecule microarray, 635 nm fluorescence, primary screen (AID 1105).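 Further: score merges emission near 667 nm and signal to noise per printed spot across three slides.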 Particulars: FSTL3 binding, higher = more signal.
Assay [19] addresses Dickkopf-related protein 1 (Homo sapiens) (UniProt O94907). Briefly: small molecules binding DKK1 protein – biochemical, small-molecule microarray, 635 nm fluorescence scan, primary screen (AID 1106).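 Further: score merges emission near 667 nm with signal to noise over three replicate slides.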 Particulars: higher = more signal.
Assay [20] concerns Inhibin beta A chain (activin A). In words: small molecules binding activin A – biochemical, small-molecule microarray, 635 nm fluorescence scan, primary screen (AID 1107).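 Further: mouse activin A protein probed at 4.33 µg/mL on printed slides; score merges bound-protein fluorescence near 667 nm with spot signal-to-noise.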 Conditions: INHBA, higher = more signal.

Sequence of Neurogenic locus notch homolog protein 3 (Homo sapiens) (Q9UM47 whole entry, looked up): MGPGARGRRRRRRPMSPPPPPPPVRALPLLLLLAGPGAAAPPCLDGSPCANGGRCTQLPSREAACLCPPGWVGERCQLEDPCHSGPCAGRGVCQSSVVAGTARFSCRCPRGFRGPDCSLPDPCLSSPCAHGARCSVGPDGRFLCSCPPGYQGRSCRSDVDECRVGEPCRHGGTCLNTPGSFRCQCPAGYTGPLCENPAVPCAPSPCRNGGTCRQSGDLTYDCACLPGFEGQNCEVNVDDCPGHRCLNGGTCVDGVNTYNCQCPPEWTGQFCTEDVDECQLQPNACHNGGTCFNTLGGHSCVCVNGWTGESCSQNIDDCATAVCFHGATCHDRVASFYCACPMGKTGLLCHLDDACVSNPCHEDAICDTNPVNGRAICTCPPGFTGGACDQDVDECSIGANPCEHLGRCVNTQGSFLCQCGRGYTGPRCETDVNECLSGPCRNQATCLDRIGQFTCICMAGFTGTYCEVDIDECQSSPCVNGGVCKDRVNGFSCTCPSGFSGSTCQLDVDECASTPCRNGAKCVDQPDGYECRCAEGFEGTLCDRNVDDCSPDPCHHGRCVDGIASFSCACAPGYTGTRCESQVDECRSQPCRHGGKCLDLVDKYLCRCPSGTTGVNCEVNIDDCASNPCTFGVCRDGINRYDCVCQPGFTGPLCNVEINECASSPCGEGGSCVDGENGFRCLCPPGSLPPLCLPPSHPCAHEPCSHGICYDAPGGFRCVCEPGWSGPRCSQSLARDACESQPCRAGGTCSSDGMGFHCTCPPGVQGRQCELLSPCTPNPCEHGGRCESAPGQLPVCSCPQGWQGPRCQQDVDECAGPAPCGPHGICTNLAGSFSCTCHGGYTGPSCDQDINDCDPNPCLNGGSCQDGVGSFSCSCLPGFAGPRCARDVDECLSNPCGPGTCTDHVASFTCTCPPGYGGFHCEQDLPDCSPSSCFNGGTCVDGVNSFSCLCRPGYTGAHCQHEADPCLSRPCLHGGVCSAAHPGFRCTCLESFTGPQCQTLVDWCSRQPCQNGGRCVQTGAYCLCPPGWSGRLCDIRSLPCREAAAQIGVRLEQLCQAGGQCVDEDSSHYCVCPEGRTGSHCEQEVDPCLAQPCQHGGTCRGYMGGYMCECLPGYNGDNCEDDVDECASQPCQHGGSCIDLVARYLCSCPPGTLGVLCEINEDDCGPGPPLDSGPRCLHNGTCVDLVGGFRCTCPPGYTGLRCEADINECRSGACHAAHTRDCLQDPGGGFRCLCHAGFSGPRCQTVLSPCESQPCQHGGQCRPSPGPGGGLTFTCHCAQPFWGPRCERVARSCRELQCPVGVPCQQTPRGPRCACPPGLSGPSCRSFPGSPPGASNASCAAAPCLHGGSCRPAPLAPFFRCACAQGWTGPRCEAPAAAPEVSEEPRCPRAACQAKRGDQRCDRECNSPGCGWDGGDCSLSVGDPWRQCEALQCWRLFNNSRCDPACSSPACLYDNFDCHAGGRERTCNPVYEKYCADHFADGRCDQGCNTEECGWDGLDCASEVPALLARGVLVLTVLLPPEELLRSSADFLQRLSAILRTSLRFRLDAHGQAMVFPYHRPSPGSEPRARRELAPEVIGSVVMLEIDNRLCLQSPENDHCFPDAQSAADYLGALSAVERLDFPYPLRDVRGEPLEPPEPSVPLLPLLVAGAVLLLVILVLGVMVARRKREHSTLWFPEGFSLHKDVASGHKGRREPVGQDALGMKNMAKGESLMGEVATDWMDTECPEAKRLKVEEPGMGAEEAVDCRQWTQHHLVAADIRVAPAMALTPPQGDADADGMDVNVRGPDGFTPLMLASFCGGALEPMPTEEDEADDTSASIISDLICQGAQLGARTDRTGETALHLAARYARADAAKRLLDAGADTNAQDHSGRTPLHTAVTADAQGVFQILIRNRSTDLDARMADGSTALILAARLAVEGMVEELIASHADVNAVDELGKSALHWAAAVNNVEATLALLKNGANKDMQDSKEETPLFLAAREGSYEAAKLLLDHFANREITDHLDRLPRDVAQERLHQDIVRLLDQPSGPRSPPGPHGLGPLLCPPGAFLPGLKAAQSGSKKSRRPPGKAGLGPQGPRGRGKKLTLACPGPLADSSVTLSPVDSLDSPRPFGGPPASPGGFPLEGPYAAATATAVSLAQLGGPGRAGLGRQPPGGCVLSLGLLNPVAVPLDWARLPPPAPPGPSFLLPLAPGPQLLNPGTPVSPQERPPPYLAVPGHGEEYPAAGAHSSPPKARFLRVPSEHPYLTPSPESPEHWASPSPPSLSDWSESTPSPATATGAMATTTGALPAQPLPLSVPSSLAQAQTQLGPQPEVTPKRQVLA
Sequence of Epidermal growth factor receptor (Homo sapiens) (P00533 whole entry, looked up): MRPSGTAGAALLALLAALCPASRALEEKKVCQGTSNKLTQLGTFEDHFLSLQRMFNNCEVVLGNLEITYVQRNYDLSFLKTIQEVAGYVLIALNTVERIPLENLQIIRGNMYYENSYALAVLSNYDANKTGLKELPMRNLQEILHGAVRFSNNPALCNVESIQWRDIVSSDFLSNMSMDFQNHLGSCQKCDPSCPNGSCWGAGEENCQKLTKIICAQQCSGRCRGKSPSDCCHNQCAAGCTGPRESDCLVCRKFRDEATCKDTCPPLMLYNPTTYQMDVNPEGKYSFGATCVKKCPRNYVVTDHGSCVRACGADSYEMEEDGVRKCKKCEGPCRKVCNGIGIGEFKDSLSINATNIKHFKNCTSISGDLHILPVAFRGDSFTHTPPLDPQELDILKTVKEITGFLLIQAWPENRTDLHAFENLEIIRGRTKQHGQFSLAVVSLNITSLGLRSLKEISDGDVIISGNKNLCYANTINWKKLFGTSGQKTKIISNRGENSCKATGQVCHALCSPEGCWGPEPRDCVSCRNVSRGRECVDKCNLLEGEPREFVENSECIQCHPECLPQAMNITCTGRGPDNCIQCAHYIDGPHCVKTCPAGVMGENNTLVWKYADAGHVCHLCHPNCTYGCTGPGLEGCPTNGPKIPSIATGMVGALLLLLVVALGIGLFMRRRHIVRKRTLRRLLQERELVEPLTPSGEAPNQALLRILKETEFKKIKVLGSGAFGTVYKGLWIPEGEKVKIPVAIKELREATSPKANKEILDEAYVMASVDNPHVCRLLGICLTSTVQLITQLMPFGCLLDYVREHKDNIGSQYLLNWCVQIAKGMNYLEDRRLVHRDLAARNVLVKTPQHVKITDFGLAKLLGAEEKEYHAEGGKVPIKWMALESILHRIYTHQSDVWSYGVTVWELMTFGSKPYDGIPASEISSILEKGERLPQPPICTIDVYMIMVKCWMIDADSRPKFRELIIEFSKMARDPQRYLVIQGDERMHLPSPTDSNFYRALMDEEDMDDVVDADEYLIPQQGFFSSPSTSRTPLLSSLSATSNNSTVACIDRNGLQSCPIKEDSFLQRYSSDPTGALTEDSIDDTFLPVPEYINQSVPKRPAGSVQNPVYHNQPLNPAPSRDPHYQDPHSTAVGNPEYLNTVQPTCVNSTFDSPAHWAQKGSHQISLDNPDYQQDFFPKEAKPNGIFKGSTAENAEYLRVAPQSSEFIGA
Sequence of Follistatin-related protein 3 (Homo sapiens) (O95633 whole entry, looked up): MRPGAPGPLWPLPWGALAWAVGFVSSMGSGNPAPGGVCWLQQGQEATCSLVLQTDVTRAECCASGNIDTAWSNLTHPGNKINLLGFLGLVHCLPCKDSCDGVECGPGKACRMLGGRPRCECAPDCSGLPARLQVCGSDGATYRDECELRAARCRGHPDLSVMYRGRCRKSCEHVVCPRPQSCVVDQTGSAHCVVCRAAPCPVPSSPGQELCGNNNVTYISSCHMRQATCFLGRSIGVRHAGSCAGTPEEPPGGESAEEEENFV
Sequence of Dickkopf-related protein 1 (Homo sapiens) (O94907 whole entry, looked up): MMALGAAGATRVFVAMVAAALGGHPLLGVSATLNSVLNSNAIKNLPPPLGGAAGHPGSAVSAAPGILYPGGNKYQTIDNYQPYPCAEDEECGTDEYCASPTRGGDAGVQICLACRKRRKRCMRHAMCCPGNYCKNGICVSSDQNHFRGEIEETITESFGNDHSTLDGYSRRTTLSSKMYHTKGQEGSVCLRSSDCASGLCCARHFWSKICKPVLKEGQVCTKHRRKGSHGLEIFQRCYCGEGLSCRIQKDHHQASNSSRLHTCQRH
Sequence of Torsin-1A-interacting protein 2 (Homo sapiens) (Q8NFQ8 whole entry, looked up): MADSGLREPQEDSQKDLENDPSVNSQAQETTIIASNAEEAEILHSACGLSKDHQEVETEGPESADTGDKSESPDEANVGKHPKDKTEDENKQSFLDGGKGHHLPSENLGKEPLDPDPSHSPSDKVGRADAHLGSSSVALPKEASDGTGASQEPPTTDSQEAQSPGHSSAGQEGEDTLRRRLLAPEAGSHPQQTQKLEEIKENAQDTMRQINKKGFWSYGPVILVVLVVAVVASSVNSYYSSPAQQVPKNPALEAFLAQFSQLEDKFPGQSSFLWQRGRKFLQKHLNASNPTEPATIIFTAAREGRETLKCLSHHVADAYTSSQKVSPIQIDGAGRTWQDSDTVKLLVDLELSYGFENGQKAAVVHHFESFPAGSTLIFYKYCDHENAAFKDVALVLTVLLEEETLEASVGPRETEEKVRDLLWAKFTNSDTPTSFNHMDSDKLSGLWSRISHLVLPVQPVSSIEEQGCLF
Sequence of Fibroblast growth factor 10 (Homo sapiens) (O15520 whole entry, looked up): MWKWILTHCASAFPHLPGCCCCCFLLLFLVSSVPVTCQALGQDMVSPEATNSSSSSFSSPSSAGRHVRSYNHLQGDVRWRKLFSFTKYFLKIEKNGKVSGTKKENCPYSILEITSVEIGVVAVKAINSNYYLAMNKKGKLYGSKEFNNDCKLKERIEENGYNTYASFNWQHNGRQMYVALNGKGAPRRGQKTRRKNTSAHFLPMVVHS

In the case of `C[C@H]1C2[C@H](Cc3ccccc3)NC(=O)[C@]23C(=O)N[C@H](Cc2ccccc2)C(=O)N[C@@H](Cc2ccccc2)C(=O)NC/C=C\C/C=C/C3[C@@H]2O[C@]12C` (stereo not given in full), the composite z-score in assay [1] is -0.0599; in assay [5], 0.168; in assay [7], -0.0882; in assay [8], -0.152; in [9] it was 0.367; in assay [10], -0.113. Moreover, the composite z-score in [11] was 0.0468; in [12], -0.315; in [13] it was -0.202; in [15], 0.345; in assay [16], -0.256; in assay [17] it was -0.228. Also, the values for the composite z-score in assay [18], in assay [19] and in assay [20] were 0.223, 0.409 and 1.16, respectively. Further, the z-score was -0.371 (inactive) in assay [2]; -0.246 (inactive) in assay [3]; -0.639 (inactive) in [4]; 1.25 (inactive) in assay [6]; -0.148 (inactive) in assay [14].

Regarding `CCOC(=O)C[C@H]1[C@H](OC(=O)Cc2ccc3c(c2)OCO3)[C@@H](NC(=O)CC(C)C)c2cc(OCCCO)ccc2N1C(=O)c1ccccc1`, the composite z-score in assay [1] is 0.53; in assay [5], 0.836; in assay [7] it was -0.0127; in [8], 0.542; in assay [9], 0.417; in [10], 0.0253. The composite z-score was 0.899 in [11]; -0.095 in assay [12]; -0.533 in [13]; 0.723 in [15]; 0.263 in [16]; 0.369 in assay [17]. The composite z-score turned out to be 0.321 in assay [18], 0.451 in assay [19] and 0.643 in assay [20]. Moreover, the z-score is -0.211 (inactive) in assay [2]; -1.36 (inactive) in [3]; -0.66 (inactive) in assay [4]; 1.6 (inactive) in assay [6]; -1.6 (inactive) in assay [14].

`CC1CC/C=C\[C@H]2OC34C=CCN(Cn5nnc6ccccc65)C(=O)[C@H]3N(C(C)CO)C(=O)[C@@H]4C2C(=O)O1` (stereo not given in full): the composite z-score in assay [1] is -0.151; in [5] it was 2.22; in assay [7], -0.144; in assay [8], -0.537; in [9], -0.118; in assay [10], -0.19. Also, the composite z-score in assay [11] was 1.26; in [12], -0.0466; in [13] it was 0.201; in assay [15], 0.0056; in assay [16] it was -0.837; in assay [17], -0.848. Moreover, the composite z-score in [18] is -0.814; in assay [19], -0.936; in [20] it was 0.494. For the same compound, the z-score was 0.799 (inactive) in assay [2]; 0.0528 (inactive) in [3]; 0.272 (inactive) in [4]; -0.224 (inactive) in assay [6]; 0.825 (inactive) in assay [14].

On to `COCCCNC(=O)[C@@]1(c2ccc([N+](=O)[O-])cc2)CC(=O)N(C2CCCCC2)[C@@H]1c1ccc(CO)cc1`, for which the composite z-score is 0.139 in assay [1]; 2.04 in assay [5]; -0.509 in [7]; -0.836 in assay [8]; -0.193 in [9]; -0.421 in assay [10]. The composite z-score is -0.463 in [11]; -0.86 in assay [12]; -0.67 in assay [13]; 0.316 in assay [15]; 0.296 in [16]; -0.0545 in assay [17]. The composite z-score in [18] was -0.186; in [19] it was -0.296; in [20], -0.395. The z-score in assay [2] is -0.707 (inactive); in assay [3] it was -0.591 (inactive); in [4], -0.432 (inactive); in assay [6], 0.77 (inactive); in assay [14], -0.748 (inactive).

On to `[N-]=[N+]=Nc1ccccc1C[C@@]1(C(=O)N2CCOCC2)N=C(c2ccc(OCCCO)cc2)O[C@@H]1c1ccccc1N=[N+]=[N-]`, for which the composite z-score came to 1.56 in assay [1]; 2.32 in assay [5]; 0.369 in assay [7]; 0.8 in [8]; 1.09 in assay [9]; 0.0477 in assay [10]. In addition, the composite z-score in assay [11] was 0.668; in assay [12] it was 1.35; in [13] it was 1.13; in assay [15] it was 0.997; in [16], 1.29; in assay [17], 0.215. Further, the composite z-score in assay [18] is 1.28; in [19], 0.444; in [20], 0.937. The z-score was -0.822 (inactive) in assay [2]; -2.95 (inactive) in assay [3]; 1.56 (inactive) in [4]; 2.13 (inactive) in assay [6]; 0.144 (inactive) in assay [14].
